The text below walks through data of PubChem BioAssay (NCATS).

Records with an inconclusive call do not appear. Unmarked numbers belong to inactive results. Active and inactive are the calls of the source. Calls follow the shape of the dose curve; as a rule, active = well fitted inhibition curve with a large enough effect; inconclusive = small, poorly fitted or top-dose-only effect; inactive = flat fitted curve, though single readings scatter.
% is scaled to controls: 0 for no effect and ±100 for the full control effect.

For the assay, the system named is NIH3T3. Nature of the assay: Cytotoxic Profiling of Annotated Libraries Using Quantitative High-Throughput Screening (AID 1296008). Also: nearly all actives have a fitted effect of over 60% in size. As to conditions: Five cell lines viability, CellTiter-Glo ATP luminescence, 48-72 h; max response: hits give low values. Summed up: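 Cytotoxicity was measured as CellTiter-Glo ATP luminescence, read after 10 min at room temperature. Compound treatment of the cells lasted 48 or 72 hr at 37 degrees Celsius in a qHTS format.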
With `OC1(c2ccc(Cl)cc2)CCNCC1`, the max response was -2.06%. As to `CCCCN(CCN(CCCC)C(=O)N1CCOCC1)C(=O)N1CCOCC1`, the max response was -9.41%. With `O=C(CCCl)NCc1ccccc1`, the compound was called inactive. Take `CN(C)C(=O)CNC(=O)Cc1ccccc1`: the max response was -5.07%. Take `CCNC(=O)NCCCOc1cccc(CN2CCCCC2)c1`: the call was inactive.

Consider `CCN(CC)CC(=O)Nc1c(C)cccc1C(=O)OC`, for which the max response is 1.11%. Turning to `CCCCCCOC(=O)NC(=N)c1ccc(NCc2nc3cc(C(=O)N(CCC(=O)OCC)c4ccccn4)ccc3n2C)cc1`, the max response was 1.24%. The same measure, in the same setting: the same measure for `CC1(C)OC(=O)Nc2ccc(Br)cc21`: 3.48%. Turning to `CC(C)(C)NCC(O)COc1ccccc1OCC1CCCO1` (centres undefined), the result was inactive. Turning to `COC(=O)c1c(Cl)c(Cl)c(C(=O)OC)c(Cl)c1Cl`, the max response was -9.58%. Take `CCN(CC)CCN`: the max response was -0.486%.

As for `c1ccc2occc2c1`, the max response was -3.85%.

For `C[C@@H]1C[C@H]2[C@@H]3CCC4=CC(=O)C=C[C@]4(C)[C@@]3(F)[C@@H](O)C[C@]2(C)[C@@]1(O)C(=O)COC(=O)c1ccncc1`, the max response is -6.36%.

Take `O=C(C1CCCCC1)N1CC(=O)N2CCCc3ccccc3C2C1` (centres undefined): the compound was called inactive. As for `O=c1[nH]sc2cc(Cl)ccc12`, the max response was -92.7%. Take `Nc1ncnc2c1ncn2Cc1c(F)cccc1Cl`: the outcome was inactive. Take `CC(Oc1c(Cl)cccc1Cl)C1=NCCN1` (centres undefined): the max response is 3.55%. Take `CCCCCCCCCCCCCCCCCCN(C)C`: the max response was 0.657%. With `CCN(CC)CC(=O)OCC(=O)[C@@]1(O)CC[C@H]2[C@@H]3CCC4=CC(=O)CC[C@]4(C)[C@H]3[C@@H](O)C[C@@]21C`, the compound was classed as inactive.
